Source: PubChem
NSD2 HMT inh = blocks human histone methyltransferase NSD2 | O96028 | NSD2 peptide methylation, AlphaScreen, 120 min | inhibition, % at 12.5 µM | 310,000 tested, 0.54% active; in the data active = inhibition above about 50%
Target sequence (O96028 whole entry, looked up): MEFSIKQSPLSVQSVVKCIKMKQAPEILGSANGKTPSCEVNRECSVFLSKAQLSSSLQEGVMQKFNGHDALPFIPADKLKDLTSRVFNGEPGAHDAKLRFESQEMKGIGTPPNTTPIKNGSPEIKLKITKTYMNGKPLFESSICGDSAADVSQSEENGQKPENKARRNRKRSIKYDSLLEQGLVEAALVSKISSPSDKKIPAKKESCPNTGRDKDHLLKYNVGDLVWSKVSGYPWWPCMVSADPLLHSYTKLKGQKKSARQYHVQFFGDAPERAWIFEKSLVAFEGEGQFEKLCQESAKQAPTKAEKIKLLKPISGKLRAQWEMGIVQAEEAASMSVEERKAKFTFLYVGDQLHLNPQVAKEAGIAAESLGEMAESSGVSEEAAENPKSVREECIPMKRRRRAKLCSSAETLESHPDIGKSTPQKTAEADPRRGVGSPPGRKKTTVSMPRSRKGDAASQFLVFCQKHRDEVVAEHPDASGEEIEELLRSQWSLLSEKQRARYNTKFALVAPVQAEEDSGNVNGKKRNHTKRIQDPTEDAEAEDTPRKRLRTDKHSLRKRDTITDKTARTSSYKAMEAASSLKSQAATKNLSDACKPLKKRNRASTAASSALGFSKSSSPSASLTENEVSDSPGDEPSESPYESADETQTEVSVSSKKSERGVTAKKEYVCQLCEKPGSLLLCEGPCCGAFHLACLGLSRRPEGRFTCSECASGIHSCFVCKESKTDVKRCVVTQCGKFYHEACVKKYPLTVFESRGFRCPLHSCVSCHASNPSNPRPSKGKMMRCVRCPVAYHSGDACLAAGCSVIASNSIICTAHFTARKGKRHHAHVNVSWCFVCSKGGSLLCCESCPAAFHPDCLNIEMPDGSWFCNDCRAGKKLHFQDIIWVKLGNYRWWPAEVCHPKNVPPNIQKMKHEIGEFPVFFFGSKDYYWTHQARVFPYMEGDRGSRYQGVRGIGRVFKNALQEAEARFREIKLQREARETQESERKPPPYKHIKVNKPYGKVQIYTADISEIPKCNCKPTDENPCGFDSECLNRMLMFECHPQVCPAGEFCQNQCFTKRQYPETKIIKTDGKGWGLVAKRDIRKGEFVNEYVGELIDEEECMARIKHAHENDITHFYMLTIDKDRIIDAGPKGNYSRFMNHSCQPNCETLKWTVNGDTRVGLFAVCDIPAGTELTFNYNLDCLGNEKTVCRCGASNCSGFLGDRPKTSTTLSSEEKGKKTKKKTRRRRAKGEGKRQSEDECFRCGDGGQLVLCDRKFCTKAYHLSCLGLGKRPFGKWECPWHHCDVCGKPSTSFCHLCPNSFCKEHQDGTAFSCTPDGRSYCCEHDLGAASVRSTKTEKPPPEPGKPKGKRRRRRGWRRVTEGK
EBV LMP1 NFkB = inhibitors of Epstein-Barr LMP1-induced NF-kappaB reporter. LMP1-induced NF-kappaB luciferase reporter cells, luminescence. inhibition, % at 12.5 µM. 350,000 tested, 0.69% active. AID 504558; in the data active = inhibition above about 41%; inconclusive = no clear call, values can overlap the other calls;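 also: 0% = neutral control wells and 100% = reference inhibitor control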
N-glyco inh = N-linked glycosylation inhibition | AID 588692 | 360,000 tested, 0.23% active | reporter increase, % at 12.5 µM | D54 ERlucT glycosylation luciferase reporter, 24 h; percent of 100 nM tunicamycin response;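 active = mean luciferase reporter signal, scaled so untreated is 0 and the glycosylation-blocking control 100, at or above a set limit in every replicate; inconclusive = mean reaches the limit but not every replicate does; inactive = mean below the limit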;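 also: luciferase carries N-glycosylation sites so blocking glycosylation raises the light; 0% = median of neutral control wells and 100% = median of 100 nM tunicamycin wells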
PAX8 inh HTS = lowers PAX8-driven luciferase in RMG-I cells | AID 652154 | 360,000 tested, 1.2% active | RMG-I TPO-luciferase reporter, SteadyGlo, 24 h | inhibition, % at 12.6 µM;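 active = mean replicate inhibition at least 60% with every replicate also reaching 60%; inconclusive = only one of the two criteria is met; inactive = mean below 60% and not all replicates reaching 60%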;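 also: luciferase light reporting Pax8 driven TPO promoter activity; plate controls were median of neutral control wells for no effect and mitoxantrone controls for full effect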
HIV Env fusion = inhibitors of HIV Env-mediated cell fusion; 360,000 tested, 1.1% active; inhibition, % at 12.3 µM; AID 651610; HeLa-JRFL Env/CEM21 cell fusion, luciferase;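 active = mean replicate inhibition score of at least 50 and every replicate individually at or above 50; inconclusive = only one of the two criteria met; inactive = mean below 50 and not all replicates reaching 50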;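 also: 0% = plate neutral controls and 100% = maraviroc near 300 nM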
Shn3 inh set2 = Schnurri-3 reporter inhibition in Clone20 osteoblasts; inhibition, % at 12.5 µM; 360,000 tested, 0.52% active; Clone20 osteoblast Shn3 3'UTR firefly luciferase, 24 h;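 active = mean inhibition of at least 75% with every replicate also reaching 75%; inconclusive = mean inhibition at least 75% but some replicate below; inactive = mean inhibition below 75%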;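 also: 0% = median of neutral control wells and 100% = pilot-screen positive control compound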
Numbers without * were called inactive; u = inconclusive; x = no result shown; ! = not confirmed by another sample; [ ] = remark or other dose. In the library only some 2.8% were active in any assay of this set; here they are far more common.

SMILES | NSD2 HMT inh | EBV LMP1 NFkB | N-glyco inh | PAX8 inh HTS | HIV Env fusion | Shn3 inh set2
C[C@H](C(=O)N(C)C[C@@H]1OCc2ccccc2-c2ccccc2C(=O)N([C@@H](C)CO)C[C@H]1C)c1ccccc1 | x | x | x | -27.2 | 59.0*[16.7 µM] | x
CC(C)c1nc(SCC(=O)Nc2cccc(C(F)(F)F)c2)c2c(=O)n(C)c(=O)n(C)c2n1 | x | 15.5 | -5.0 | 11.4 | -144.1 | 85.5*
Cc1ccc(S(=O)(=O)n2c(N)nc3ccccc32)cc1 | 0.4 | 1.8 | -2.4 | 12.9 | 2.8 | -18.4
C[C@H](CO)N1C[C@H](C)[C@@H](CN(C)Cc2ccc(Cl)c(Cl)c2)Oc2c(cccc2N(C)C)C1=O | x | x | x | 21.5 | 22.6[16.7 µM] | x
C[C@H]1CN([C@@H](C)CO)C(=O)c2cc(NC(=O)C3CC3)ccc2O[C@H]1CN(C)CC1CCCCC1 | x | x | x | -5.3 | -4.1[16.7 µM] | x
COc1ccc2c3c([nH]c2c1)[C@@H](CO)N(C(=O)Nc1ccc(F)cc1)CC31CN(S(=O)(=O)c2ccc(C)cc2)C1 | x | x | x | 68.1* | x | x
Cc1nn(-c2nc3ccccc3[nH]2)c(=O)c2ccccc12 | -4.5 | 81.3* | -18.9 | 105.3* | 71.5* | 92.7*
Cc1cccc(Cn2c(Cc3ccccc3)nc3ccccc32)c1 | -1.0 | 8.2 | -2.1 | 68.7* | x | 4.9
COc1ccc(NC(=O)Nc2ccc3c(c2)CC(=O)N([C@@H](C)CO)C[C@@H](C)[C@H](CN(C)Cc2ccc(Oc4ccccc4)cc2)O3)cc1 | x | x | x | 70.3* | 19.0[16.7 µM] | x
COc1ccc(-c2cc(C3CCN(c4ccc(C(C)=O)cc4[N+](=O)[O-])CC3)[nH]n2)cc1 | 1.0 | 4.0 | -9.8 | 84.9* | -43.9 | u
C[C@@H]1CN([C@@H](C)CO)S(=O)(=O)c2ccc(-c3cncnc3)cc2O[C@@H]1CN(C)C(=O)NC1CCCC1 | x | x | x | -28.8 | -17.2[16.7 µM] | x
CCN(CC)c1ccc(/C=C2\SC(=O)N(C(C)C)C2=O)o1 | -0.4 | x | 3.5 | x | x | 96.7*
Cc1ccc(C(=O)N/N=C\c2cccc(OC(=O)c3cccc(F)c3)c2)cn1 | -6.3 | -5.8 | 4.9 | -46.2 | -30.5 | -31.6
Cc1cc(Cl)n2c(nc3cc(F)c(F)cc32)c1C#N | 18.2 | 6.5 | 9.0 | 74.5* | -291.6 | 96.3*
COc1ccc(CN(C)C[C@H]2Oc3c(NS(=O)(=O)c4ccc(F)cc4)cccc3C(=O)N([C@@H](C)CO)C[C@@H]2C)cc1 | x | x | x | -4.4 | x | x
CC(=O)OCCNc1cc(SC(C)C)c2nonc2c1[N+](=O)[O-] | 2.3 | 5.4 | 3.0 | -11.6 | -34.6 | -5.9
O=C(c1ccncc1)N1CC(=O)N2[C@@H](CO)[C@H](c3ccc(/C=C/c4ccccc4)cc3)[C@@H]2C1 | x | x | x | 14.1 | x | x
c1ccc(-c2ccc([C@H]3[C@H]4CNC[C@@H]3N4Cc3cc(-c4ccccc4)on3)cc2)cc1 | x | x | x | 11.3 | x | x
CCn1c(SCC(=O)NCc2ccco2)nc2ccccc2c1=O | 3.4 | -0.1 | 0.6 | 14.9 | -1.0 | 2.9
O=C(OCc1cccc(C(F)(F)F)c1)c1cc([N+](=O)[O-])ccc1N1CCOCC1 | 0.4 | 7.4 | -4.7 | 8.6 | x | 10.0
C[C@@H]1CN([C@@H](C)CO)C(=O)Cc2cc(NC(=O)c3ccncc3)ccc2O[C@@H]1CN(C)C(=O)NC1CCCCC1 | x | x | x | -17.3 | -3.5[16.7 µM] | x
COc1ccc(OC)c(Nc2nc(N)nc(CCl)n2)c1 | 1.6 | 6.4 | 0.9 | 118.0* | 5.4 | 8.4
CCCCCCCCN1C(=O)[C@H](CC(=O)NCc2cccs2)C[C@@]2(C(=O)OCC)CCCC=C12 | x | x | x | 27.0 | 88.2* | x
COc1ccc(-c2c(-c3cc(OC)cc(OC)c3)n(C)c3ccc(-c4ccc5c(c4)OCCO5)cc23)cc1 | x | -8.7 | -2.2 | 2.6 | 56.2* | 1.0
N=C1SCC(=O)N1c1ncc(Cc2ccccc2Cl)s1 | -1.4 | -17.0 | 3.4 | -1.8 | -15.7 | -12.1
SMILES | NSD2 HMT inh | EBV LMP1 NFkB | N-glyco inh | PAX8 inh HTS | HIV Env fusion | Shn3 inh set2
O=C1CSC(=S)N1Cc1ccccc1 | -1.6 | 41.5* | 1.1 | -6.1 | 19.4 | -15.0
Nc1ccn(C2OC(COP(=O)(O)O)C(O)C2O)c(=O)n1 (stereo not given) | -0.1 | -1.0 | -2.9 | 11.6 | 82.2* | 32.1
COC(=O)C1C(OC)=CC(=O)C2CCCCC21 (stereo not given) | -0.1 | 8.8 | 0.8 | -17.4 | 57.3* | -3.7
C/C=C/c1ccc2c(c1)O[C@@H](CN(C)C)[C@@H](C)CN([C@H](C)CO)S2(=O)=O | x | x | x | x | -22.4[16.7 µM] | x
NS(=O)(=O)c1ccc(NC(=O)c2cccc3cc4ccccc4nc23)cc1 | 1.0 | 4.2 | 62.2* | 5.9 | 13.7 | 1.1
C[C@@H]1CN([C@@H](C)CO)C(=O)c2cccc(NS(C)(=O)=O)c2O[C@H]1CN(C)Cc1ccccc1 | x | x | x | -0.8 | -22.5[16.7 µM] | x
CCCC(=O)N1CC2(C1)CN(C(=O)C1CCOCC1)[C@@H](CO)c1[nH]c3cc(OC)ccc3c12 | x | x | x | -14.2 | x | x
COc1ccc(C(=O)Nc2sc3c(c2C#N)CCN(C(C)=O)C3)cc1 | 1.0 | -6.3 | 12.2 | 3.8 | -36.3 | 6.8
CO[C@H]1CN(C)C(=O)c2cc(NS(=O)(=O)c3ccc(C)cc3)ccc2OC[C@H](C)N(Cc2nccs2)C[C@H]1C | x | x | x | 10.1 | 0.6[16.7 µM] | x
CCCCCOC(=O)c1[nH]c2c(c1C)C(=O)CC(c1ccco1)C2 (stereo not given) | x | 6.7 | 3.6 | x | x | 91.6*
Cc1cc(C(=O)COC(=O)c2ccccc2Br)c(C)n1CC1CCCO1 (stereo not given) | x | 75.5* | -18.2 | 38.1 | -23.5 | u
C[C@@H]1CN([C@@H](C)CO)C(=O)CCCn2cc(nn2)CO[C@@H]1CN(C)S(=O)(=O)c1ccc(-c2ccccc2)cc1 | x | x | x | 5.4 | x | x
CC(C)C(=O)Nc1ccccc1N1CCN(S(C)(=O)=O)CC1 | 0.3 | 1.7 | 1.4 | x | 8.4 | 11.7
C[C@@H]1CN([C@H](C)CO)C(=O)c2cc(NC(=O)Nc3cccc4ccccc34)ccc2O[C@@H]1CN(C)Cc1ccc(C(=O)O)cc1 | x | x | x | 28.7 | x | x
CC1C/C(=C/c2ccccn2)C(=O)/C(=C/c2ccccn2)C1 (stereo not given) | x | 90.4* | -23.8 | x | x | 94.9*
Cc1cc2cc(C=C(C#N)C#N)c(Cl)nc2cc1C | 3.2 | -14.9 | 38.0* | -28.1 | -263.3 | -11.9
CNC[C@H]1Oc2c(NC(=O)Nc3ccc(C(F)(F)F)cc3)cccc2C(=O)N([C@H](C)CO)C[C@@H]1C | x | x | x | -16.4 | -2.5[16.7 µM] | x
CN(C)c1ccc2c(c1)[C@@H]1C[C@H](CC(=O)NCc3ccc(-c4ccccc4)cc3)O[C@@H](CO)[C@@H]1O2 | x | x | x | 14.3 | 80.5*[16.7 µM] | x
